Data as given in PubChem BioAssay (Tox21).
Unmarked numbers belong to inactive results. Records with an inconclusive call do not appear. Entries that show only a call come without a potency. Active and inactive are the calls of the source. Unless noted, calls come from the whole dose curve; as a rule, active = well fitted curve in the direction sought with a large enough effect in the repeat runs; inconclusive = weak or mixed curves; inactive = no such curve, though single readings can be large; an effect the other way counts as inactive or inconclusive.

Tests used:
[1] = qHTS assay to identify small molecule agonists of the hypoxia (HIF-1) signaling pathway - cell viability counter screen (AID 1224844; calls by dose curve; note: nearly all actives have a fitted effect of over 50% in size; note: potency is the fitted concentration of half-maximal effect)
Method in brief: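 ME-180 HRE-bla cells, 2,000/well, 0.5% dialyzed FBS; 5 hr settle, 17 hr compound at 37C/5% CO2; CCF4-AM reporter read first, then CellTiter-Glo luminescence after 30 min RT.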

[2] = qHTS assay to identify small molecule agonists of H2AX (AID 1224845; active = well fitted activation curve with a large enough effect in the signal ratio in the repeat runs, not every such curve was filed as active; the % refers to the signal ratio)
Method in brief: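 Phospho-H2AX Ser139 measured by HTRF (ex 320 nm; em 665 and 620 nm) after 24 hr antibody incubation. Compounds, 15 concentrations, 0.76% DMSO, were applied to CHO-K1 cells for 3hr at 37C before lysis.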

[3] = qHTS assay to identify small molecule agonists of the hypoxia (HIF-1) signaling pathway (AID 1224846; active = well fitted activation curve with a large enough effect in the signal ratio in the repeat runs, not every such curve was filed as active; the % refers to the signal ratio)
Method in brief: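 Cell line: CellSensor HRE-bla ME-180; 2,000 cells/well; 0.5% dialyzed FBS; 5 h preincubation; DMSO compound pin transfer; 17 h, 37C, 5% CO2; CCF4-AM added; bla FRET signal scored for activation.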

[4] = qHTS RealTime-Glo MT Cell Viability Assay in HepG2 cells - 24 hour (AID 1224867); note: nearly all actives have a fitted effect of over 50% in size
Method in brief: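 Compound treatment began 5 h after plating HepG2 cells (600/well) with NanoLuc luciferase and prosubstrate. Plates stayed at 37 C for 40 h; luminescence was captured at six time points, 0 h through 40 h.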

[5] = qHTS RealTime-Glo MT Cell Viability Assay in HEK293 cells - 32 hour (AID 1224868); note: top concentration of the series differs between compounds; nearly all actives have a fitted effect of over 50% in size
Method in brief: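 Quantitative high-throughput screen of the Tox21 10K library in HEK293: cells and RealTime-Glo reagents plated together, compound added at 5 h, luminescence monitored through 40 h at 37 C.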

[6] = A CellTox Green Cytotoxicity Assay to monitor cytotoxicity in HEK293 cells - 0 hour (AID 1224869); note: nearly all actives have a fitted effect of over 50% in size
Method in brief: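 Nonlytic real-time cytotoxicity: HEK293 + CellTox Green reagent plated, 5 h preincubation, pintool compound addition (23 nL in DMSO), 37 C for 40 h, fluorescence measured at successive time points.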

[7] = qHTS assay to identify small molecule antagonists of the estrogen related receptor (ERR) signaling pathway from Tox21 library (AID 1224848); note: nearly all actives have a fitted effect of over 50% in size; note: potency is the fitted concentration of half-maximal effect
Method in brief: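 Reading was by luminescence 30 min after ONE-Glo addition. Before that, ERR cells at 2,000 per well had rested 6 h at 37 C/5% CO2 and then received pin-tooled compounds in DMSO for 18 h at 37 C.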

[8] = qHTS assay to identify small molecule agonists of the estrogen related receptor (ERR) signaling pathway from Tox21 library (AID 1224849; calls by dose curve; note: nearly all actives have a fitted effect of over 15% in size); conditions: ERR reporter cell line, ONE-Glo luciferase, 18 h; at 92.4 µM (top of the series) unless noted
Method in brief: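 ERR cells, 6 h pre-incubation 37 C/5% CO2; cpd in DMSO pinned; 18 h 37 C; ONE-Glo added, 30 min RT; luminescence read. Agonist mode, qHTS.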

[9] = qHTS assay to identify small molecule agonists of H2AX - cell viability counter screen (AID 1224847; calls by dose curve; note: top concentration of the series differs between compounds; nearly all actives have a fitted effect of over 30% in size)
Method in brief: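 We seed wild-type CHO-K1 cells overnight, treat them for 3 hr at 37C with compounds in 15-concentration series, and quantify remaining viability by CellTiter-Glo luminescence.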

Row | SMILES | Potency [1] | outcome [2] | outcome [3] | outcome [4] | Potency [5] | Potency [6] | Potency [7] | activity change, positive = activation [8] | Potency [9]
1 | CC(C)[N+](C)(C)CC(O)COc1cccc2ccccc12 (stereo unspecified) | inactive | inactive | inactive | inactive | inactive | inactive |  |  | 
2 | CC(C)c1cccc(C(C)C)c1N | inactive | inactive | inactive | inactive | inactive | inactive | inactive | 0.341% | 
3 | CCCCOCC(C)OCC(C)O (stereo unspecified) | inactive | inactive | inactive | inactive | inactive | inactive |  |  | 
4 | CN1[C@@H]2CC[C@H]1CC(NC(=O)n1c(=O)[nH]c3ccccc31)C2 (stereo partly specified) | inactive | inactive | inactive | inactive | inactive | inactive | inactive | 7.7% [at 42.5 µM] | 
5 | NC1CCN(c2cccc(Cl)n2)CC1 | inactive | inactive |  | inactive | inactive | inactive |  |  | inactive
6 | Nc1[nH]c(=O)ncc1F | inactive | inactive |  | inactive | inactive | inactive | inactive | -0.92% [at 42.5 µM] | inactive
7 | CCCOc1ccccc1-c1nc2n[nH]nc2c(=O)[nH]1 | inactive | inactive |  | inactive |  | inactive |  |  | inactive
8 | OCCN1C[C@H](O)[C@@H](O)[C@H](O)[C@H]1CO | inactive | inactive | inactive | inactive | inactive | inactive |  |  | 
9 | O=C(O)/C=C/c1ccc(Cn2ccnc2)cc1 | inactive | inactive |  | inactive | inactive | inactive |  |  | 
10 | O=C(O)Cc1cc(I)c(Oc2cc(I)c(O)c(I)c2)c(I)c1 | 24.1 µM (active) |  |  | inactive | inactive | inactive |  |  | inactive
11 | COC(=O)C1=C(C)NC(C)=C(C(=O)OCC(C)=O)C1c1ccccc1[N+](=O)[O-] (stereo unspecified) | inactive | inactive | inactive | inactive | inactive | inactive | inactive | -8.69% [at 42.5 µM] | 
12 | CCc1cc(S(=O)(=O)O)c2cc(C(C)C)cccc1-2 | inactive |  | inactive | inactive | inactive | inactive |  |  | inactive
13 | O=C1C(CCS(=O)c2ccccc2)C(=O)N(c2ccccc2)N1c1ccccc1 (stereo unspecified) | inactive | inactive |  | inactive | inactive | inactive |  |  | 
14 | NS(=O)(=O)c1cc2c(cc1Cl)NC(CSCc1ccccc1)=NS2(=O)=O | inactive | inactive |  | inactive |  | inactive |  |  | inactive
15 | Nc1ccc2cc(S(=O)(=O)O)ccc2c1 | inactive |  | inactive | inactive | inactive | inactive |  |  | inactive
16 | CN(C)CCOC(c1ccc(Cl)cc1)c1ccccn1 (stereo unspecified) | inactive | inactive |  | inactive | inactive | inactive |  |  | inactive
17 | CCCC(C)C(=O)O (stereo unspecified) |  | inactive | inactive | inactive |  | inactive | 52.3 µM (active) | -46.3% | 
18 | c1ccc(CCCc2ccccn2)cc1 | inactive | inactive | inactive | inactive | inactive | inactive | inactive | 34.3% (active) | 
19 | C=CCn1c(=O)n([C@@H]2O[C@H](CO)[C@@H](O)[C@H]2O)c2nc(N)[nH]c(=O)c21 | inactive | inactive | inactive | inactive | inactive | inactive |  |  | 
20 | CC(C)(C)OC(=O)N1C[C@@H](F)C[C@H]1C(=O)O | inactive |  | inactive | inactive | inactive | inactive |  |  | inactive
21 | CN(C)C(=O)C(CCN1CCC(O)(c2ccc(Cl)cc2)CC1)(c1ccccc1)c1ccccc1 |  | inactive |  |  |  | inactive | 21.1 µM (active) | -39.4% [at 42.5 µM] | inactive
22 | CCCCCCCCCCCCI |  | inactive | inactive |  |  | inactive |  |  | inactive
23 | CCO[Si](CCCN=C=O)(OCC)OCC | inactive | inactive | inactive | inactive |  | inactive | inactive | -6.45% | 
24 | CNC(=O)c1c(I)c(NC(=O)CCCCC(=O)Nc2c(I)c(C(=O)O)c(I)c(C(=O)NC)c2I)c(I)c(C(=O)O)c1I | inactive | inactive | inactive | inactive | inactive | inactive | inactive | 8.83% [at 42.5 µM] | 
25 | O=C(O)c1cccc(C(=O)O)n1 | inactive | inactive | inactive | inactive | inactive | inactive | inactive | 2.2% | 
26 | CC/C=C\CCCCO | inactive | inactive | inactive | inactive | inactive | inactive |  |  | 
27 | NC(=O)c1ncn([C@@H]2O[C@H](CO)[C@@H](O)[C@H]2O)c1N | inactive | inactive | inactive | inactive | inactive | inactive |  |  | 
28 | CCN(CC)C(=O)c1ccc(O)c(OC)c1 | inactive | inactive |  | inactive |  | inactive |  |  | 
29 | C=C(C)C(=O)OCCC(C)OC(=O)C(=C)C (stereo unspecified) | inactive | inactive | inactive | inactive | inactive | inactive | inactive | 3.72% | 
